Hits are enriched below; roughly 5.9% of the tested compounds scored in any of these assays.
ATXN2 expr inh: Primary qHTS for Inhibitors of ATXN expression; HEK-293 ATXN2-luciferase reporter, luminescence, 24 h; Potency, µM (titrated, usually from 57 µM), without a hit: at the top dose activity change, negative = inhibition, most hits filed as inhibitors; 360,000 compounds, 0.72% hits; further: on the % scale 0 is the no-effect control and ±100 the full control effect; nearly all actives have a fitted effect of over 55% in size
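ATXN2-luciferase reporter cells (luciferase flanked by upstream and downstream ATXN2 gene portions) were treated 24 h at 37 °C with compounds at up to 57 uM. SteadyGlo luminescence gave expression; GF-AFC fluorescence gave viability.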
KB-3-1 cytotox: qHTS assay for MDR1-selective chemotherapeutics: Primary screen using the parental adenocarcinoma cell KB-3-1. KB-3-1 viability, CellTiter-Glo ATP luminescence, 72 h. Potency, µM (doses to about 46.1 µM), actives largely listed as cytotoxic. 400,000 compounds, 1.4% hits; further: on the % scale 0 is the no-effect control and ±100 the full control effect; nearly all actives have a fitted effect of over 60% in size
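Viability of parental KB-3-1 cells, measured by CellTiter-Glo luminescence, followed a 72 h incubation at 37 °C with pinned compounds in phenol-red-free DMEM containing 10% FBS.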
TGFb SMAD3 inh: qHTS for Inhibitors of TGF-b. HepG2 CAGA-GFP TGF-b/SMAD3 reporter, GFP fluorescence, 18 h; TGF-beta stimulated, 500 pg/mL final. Potency, µM (highest dose often 46.1 µM), for inactives: at the top dose activity, negative = inhibition, hits mostly inhibitors. 410,000 compounds, 1.2% hits. AID 588855, 2011; further: on the % scale 0 is the no-effect control and ±100 the full control effect; nearly all actives have a fitted effect of over 65% in size
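Using HEPG2 CAGA-GFP reporter cells at 1000 cells/well, we pinned test compounds, stimulated with recombinant TGF-beta (500 pg/mL final) and measured total well GFP after 18 h.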
KB-V1 MDR tox: qHTS assay for MDR1-selective chemotherapeutics: Primary screen using the drug-selected MDR subline cells KB-V1. KB-V1 MDR cells viability, CellTiter-Glo, 72 h. 400,000 compounds, 3.4% hits. Potency, µM (series often up to 46.1 µM), most hits filed as cytotoxic; further: on the % scale 0 is the no-effect control and ±100 the full control effect; nearly all actives have a fitted effect of over 60% in size
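Luminescent ATP read-out (CellTiter-Glo, 10 min) measures survival of drug-selected KB-V1 MDR cells after 72 h, 37 degrees C compound exposure. Medium: phenol-red-free DMEM, 10% FBS. Values from fitted concentration-response curves.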
HepG2 viability: qHTS for Inhibitors of TGF-b: Cytotox Counterscreen; HepG2 CAGA-GFP viability, ATP luminescence, 18 h; 410,000 compounds, 0.76% hits; Potency, µM (doses to about 46.1 µM), inactives show at the highest dose activity change, negative = cytotoxicity, actives largely listed as cytotoxic
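CellTiter-Glo luminescence gave cytotoxicity after 18 hours at 37 degrees C. The cells were HepG2 CAGA-GFP in 1% FBS DMEM, stimulated with 500 pg/mL TGF-beta after compound addition. %Activity was normalised to no-cell wells (complete cell-killing) and DMSO (no toxicity), and curves were fitted and classified.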
ATXN viability: Viability Counterscreen for Primary qHTS for Inhibitors of ATXN expression; S2 cells (HEK-293 line with an ATXN2-luciferase reporter) viability, CellTiter-Fluor protease fluorescence, 24 h; Potency, µM (series often up to 56.7 µM), most hits filed as cytotoxic; 400,000 compounds, 0.49% hits; AID 651635, 2014; further: nearly all actives have a fitted effect of over 40% in size
* = called active by the depositor; i = inactive; ? = inconclusive; . = no result given; ! = a repeat was not active. The call rests on the fitted dose curve; in most records, active means well fitted curve in the direction sought with a large enough effect; inconclusive means small, poorly fitted or top-dose-only effect, or another doubt; inactive means no such curve, though single readings can be large; an effect the other way counts as inactive or inconclusive. Potency means the concentration at half of the fitted maximal effect.

SMILES | ATXN2 expr inh | KB-3-1 cytotox | TGFb SMAD3 inh | KB-V1 MDR tox | HepG2 viability | ATXN viability
O=C(CCCCCn1c(=S)[nH]c2ccc(N3CCOCC3)cc2c1=O)NCc1ccc(Cl)cc1 | ? | ? | -14% | i | -20% | .
COc1cc(/C=C2\SC(=Nc3ccc(O)cc3)NC2=O)cc(OC)c1O | . | ? | -2% | i | 1% | i
CCS(=O)(=O)Nc1ccc(-c2cn3ccsc3n2)cc1 | . | . | . | . | -5% | .
COc1ccc(/C=C(\C#N)c2nc3ccccc3c(=O)[nH]2)cc1OC | -11% | i | -11% | i | -32% | ?
COc1ccc(CNc2nc3c(c(=O)n(Cc4ccc(Cl)cc4)c(=O)n3C)n2C)cc1 | -35% | ? | -5% | 16µM* | -8% | ?
O=C(Nc1ccccc1C(=O)N1CCOCC1)c1cccc(S(=O)(=O)N2CCCC2)c1 | 6% | i | -1% | 9.2µM* | 5% | i
S=C(Nc1ccc(Cl)c(Cl)c1)NC1CCN(Cc2ccccc2)CC1 | ? | ? | ? | ? | 11µM* | .
O=C(NCc1ccccc1)c1cccc(NC(=O)c2ccco2)c1 | -12% | 10µM* | -2% | 8.2µM* | 5% | i
Cc1ccc(C(C)(C)C)cc1S(=O)(=O)N1CCC(C(=O)N2CCN(c3ccc(O)cc3)CC2)CC1 | ? | ? | -15% | 15µM* | -39% | i
Cc1cccc(Nc2nnc(SCC(=O)Nc3ccccc3[N+](=O)[O-])s2)c1C | 8% | i | ? | ? | -30% | i
CC(C)Cn1c(SCC(=O)N2CCc3ccccc3C2)nc2cc(Cl)ccc2c1=O | 1% | i | 15% | ? | -18% | i
Cc1ccc(C)c(NC(=O)CCCn2c(C)c3cnn(-c4ccccc4)c(=O)c3c2C)c1 | -7% | i | ? | i | -11% | i
CC(=O)c1ccc(-c2cccc(C3C4C=CCCC4(C)C(=O)N3Cc3ccccc3)c2)cc1 (stereo not given) | . | . | 18µM* | . | -19% | .
Cc1ccc(S(=O)(=O)NC2=C(N3CCN(c4ccccc4F)CC3)C(=O)c3ccccc3C2=O)cc1 | 4% | ? | -22% | ? | 9% | ?
Cc1cccc(C=Nc2ccccc2C(N)=O)c1 | 11% | 23µM* | 30% | 6.5µM* | -16% | i
O=C1/C(=C/c2ccccc2O)SC(=S)N1Cc1cccnc1 | 28µM* | 3.3µM* | ? | ? | -2% | 16µM*
CCOC(=O)c1cc(-c2ccccc2)n(-c2cccc(C(=O)Nc3ccc(OC)cc3)c2)c1C | . | i | 0% | i | -18% | .
Oc1ccccc1Nc1nc(NCc2ccccc2)c2ccccc2n1 | ? | 23µM* | 11µM* | 21µM* | -40% | i
CC/C(=C\c1ccc(N(C)C)cc1)c1ccncc1 | 3% | 21µM* | ? | 10µM* | -32% | i
CCOC(=O)c1ccc(NC(=O)c2ccc3c(c2)CCN3S(=O)(=O)c2ccc(Cl)cc2)cc1 | -27% | i | 8% | i | -10% | i
Cc1ccc(-c2noc(-c3ccccc3C(=O)NCc3ccco3)n2)cc1 | 3% | i | -18% | i | -25% | i
Cc1ccc(Cc2nc3ccccc3nc2SCC(=O)N2CCCCC2C)cc1 (stereo not given) | ? | ? | 16µM* | i | -37% | ?
Cc1cc(C2CCCCC2)n(O)c(=O)c1 | 18µM* | i | ? | ? | -24% | 20µM*!
CC(=O)C[C@H]1c2cc(C(F)(F)F)ccc2S(=O)(=O)N1Cc1ccccc1 | 53% | i | -1% | ? | -10% | i
COc1ccc(OC)c(/C=C/c2sc3ccccc3[n+]2C)c1 | . | ? | -2% | i | 2% | .
SMILES | ATXN2 expr inh | KB-3-1 cytotox | TGFb SMAD3 inh | KB-V1 MDR tox | HepG2 viability | ATXN viability
O=C(c1cccc(Cl)c1)N1CCN(c2ccccn2)CC1 | 2% | i | 0% | i | -11% | i
Nc1c(S(=O)(=O)c2ccccc2)c2nc3ccccc3nc2n1Cc1ccco1 | -14% | ? | 0% | 23µM* | -15% | i
COc1cc(C(=O)Nc2cccc(C)n2)ccc1OCC(=O)N1CCOCC1 | 0% | i | 0% | i | 0% | i
CCN(CC)CCN(C(=O)c1cc2c(ccc3ccccc32)oc1=O)c1nc2cc3c(cc2s1)OCCO3 | -8% | ? | 13µM* | i | -84% | i
CC(C)c1ccc2[nH]c(O)c(N=NC(=O)c3cccc(S(=O)(=O)N4CCCCC4)c3)c2c1 | -35% | ? | -5% | 2.3µM* | 5% | ?
Cc1ccccc1CSc1nc2cc(C(=O)NC3CCCC3)ccc2c(=O)n1Cc1ccccc1 | . | . | 5% | . | 2% | .
CSc1ccc(NC(=O)Nc2cccn(Cc3ccccc3)c2=O)cc1 | 1% | 8.2µM* | 0% | 3.7µM* | -19% | i
O=C(CCl)Nc1ccc(N=Nc2ccccc2)cc1 | . | i | ? | i | 22µM* | 20µM*
COc1ccc(C(=O)CSc2nnc(CCc3ccccc3)n2-c2ccccc2)cc1 | ? | i | -27% | 9.2µM* | -2% | i
O=C(c1ccc(S(=O)(=O)c2cccc(Cl)c2)c([N+](=O)[O-])c1)N1CCN(c2ccccn2)CC1 | . | ? | 11µM* | ? | -97% | i
COc1ccc(CNc2ncnc3cc(Cl)ccc23)cc1 | ? | ? | -28% | 21µM* | -26% | i
Cc1ccc(-c2csc(Cc3nc(-c4ccc5c(c4)CCC(=O)N5)cs3)n2)cc1 | -19% | i | -19% | ? | -10% | i
N#Cc1cnc2cc(-c3ccccc3)nn2c1N | 39% | ? | 28% | 2.6µM* | -1% | i
CC(=O)C(=Cc1ccc(Cl)cc1)C(=O)c1ccccc1 | ? | ? | ? | ? | -64% | 28µM*

Compound activity from PubChem BioAssay.
